Laboratory results taken from the supplement of paper PMC10849652.
About 8,800 targets were measured; listed, in parts, are those with a hit and a random draw of the rest. About 0.5% of all pairs of compound and target were hits. Values without a mark were called inactive.

Key:
Experiment in all cases: log2 fold change, soluble protein after heating vs DMSO (PISA); higher = thermal stabilisation; K562 lysate, 10 uM; active = over 0.2 and 3.5 SD of the protein, either way, in both replicates (recomputed)
nilotinib = compound: Cc1cn(-c2cc(NC(=O)c3ccc(C)c(Nc4nccc(-c5cccnc5)n4)c3)cc(C(F)(F)F)c2)cn1 [nilotinib]
How it was run: (§1)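 K562 pellets were dounce-homogenised in PBS pH 7.4 containing 1 mM MgCl2, and the crude extract, at 1 mg/mL protein, was exposed to 10 μM compound for 30 min. Aliquots were heated for 3 min across 48°C-58°C, pooled, brought to 0.5% NP-40 at 4°C and spun at 21,000xg for 90 min, with the supernatant taken as soluble protein. TMTpro 16plex LC-MS/MS with equalised channel sums quantified that protein. Values are log-two fold changes in thermal stability relative to solvent controls, taken from duplicates.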

[1] = compound: Cc1nc(Nc2n[nH]c3c2CN(C(=O)N[C@H](CN(C)C)c2ccccc2)C3(C)C)c2sccc2n1
How it was run: as §1

dasatinib = compound: Cc1nc(Nc2ncc(C(=O)Nc3c(C)cccc3Cl)s2)cc(N2CCN(CCO)CC2)n1 [dasatinib]
How it was run: as §1

[2] = compound: Cc1ncc(-c2ccnc(Nc3ccc(S(C)(=O)=O)cc3)n2)n1C(C)C
How it was run: as §1

[3] = compound: Cn1cc(-c2ccc3c(c2)CCN3C(=O)Cc2cccc(C(F)(F)F)c2)c2c(N)ncnc21
How it was run: as §1

quisinostat = compound: Cn1cc(CNCC2CCN(c3ncc(C(=O)NO)cn3)CC2)c2ccccc21 [quisinostat]
How it was run: as §1

tipifarnib = compound: Cn1cncc1[C@@](N)(c1ccc(Cl)cc1)c1ccc2c(c1)c(-c1cccc(Cl)c1)cc(=O)n2C [tipifarnib]
How it was run: as §1

[4] = compound: NC(=O)Nc1cc(-c2cccc(F)c2)sc1C(=O)N[C@H]1CCCNC1
How it was run: as §1

[5] = compound: NC(=O)c1cnc(N[C@@H]2CCCC[C@@H]2N)nc1Nc1cccc(-n2nccn2)c1
How it was run: as §1

[6] = compound: NC1(c2ccc(-c3nc4ccn5c(=O)[nH]nc5c4cc3-c3ccccc3)cc2)CCC1
How it was run: as §1

[7] = compound: NCC(=O)Nc1ccc(-n2nc(C(F)(F)F)cc2-c2ccc3c(ccc4ccccc43)c2)cc1
How it was run: as §1

vorinostat = compound: O=C(CCCCCCC(=O)Nc1ccccc1)NO [vorinostat]
How it was run: as §1

silmitasertib = compound: O=C(O)c1ccc2c(c1)nc(Nc1cccc(Cl)c1)c1ccncc12 [silmitasertib]
How it was run: as §1

[8] = compound: O=C1NC(=O)C(c2cnc3ccccn23)=C1c1cn2c3c(cc(F)cc13)CN(C(=O)N1CCCCC1)CC2
How it was run: as §1

entospletinib = compound: c1cn2cc(-c3ccc4cn[nH]c4c3)nc(Nc3ccc(N4CCOCC4)cc3)c2n1 [entospletinib]
How it was run: as §1

Target: MRPL10 isoform 2 (UniProt Q7Z7H8)
- log2 fold change (nilotinib): 0.009
- log2 fold change [1]: 0.016
- log2 fold change (dasatinib): -0.019
- log2 fold change [2]: 0.025
- log2 fold change [3]: 0.054
- log2 fold change (quisinostat): -0.22
- log2 fold change (tipifarnib): -0.017
- log2 fold change [4]: 0.015
- log2 fold change [5]: 0.024
- log2 fold change [6]: -0.011
- log2 fold change [7]: 0.005
- log2 fold change (vorinostat): 0.035
- log2 fold change (silmitasertib): -0.027
- log2 fold change [8]: -0.027
- log2 fold change (entospletinib): -0.027

Target: L3HYPDH (UniProt Q96EM0)
Sequence of UniProt Q96EM0 (Q96EM0 whole entry, looked up): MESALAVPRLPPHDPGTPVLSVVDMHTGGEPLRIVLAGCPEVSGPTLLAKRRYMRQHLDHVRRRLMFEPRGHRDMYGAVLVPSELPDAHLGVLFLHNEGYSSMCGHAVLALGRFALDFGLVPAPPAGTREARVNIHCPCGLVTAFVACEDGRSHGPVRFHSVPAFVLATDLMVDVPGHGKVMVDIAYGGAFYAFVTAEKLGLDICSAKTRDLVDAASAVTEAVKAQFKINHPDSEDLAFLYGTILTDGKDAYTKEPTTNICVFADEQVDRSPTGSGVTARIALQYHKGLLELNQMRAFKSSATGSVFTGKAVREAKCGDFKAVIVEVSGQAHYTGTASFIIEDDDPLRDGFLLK
- log2 fold change (nilotinib): 0.019
- log2 fold change [1]: 0.015
- log2 fold change (dasatinib): 0.073
- log2 fold change [2]: 0.001
- log2 fold change [3]: -0.003
- log2 fold change (quisinostat): -0.053
- log2 fold change (tipifarnib): -0.002
- log2 fold change [4]: 0.033
- log2 fold change [5]: 0.015
- log2 fold change [6]: 0.009
- log2 fold change [7]: 0.023
- log2 fold change (vorinostat): -0.31 (active)
- log2 fold change (silmitasertib): 0
- log2 fold change [8]: -0.02
- log2 fold change (entospletinib): -0.005

Target: LARS2 (UniProt Q15031)
Sequence of UniProt Q15031 (Q15031 whole entry, looked up): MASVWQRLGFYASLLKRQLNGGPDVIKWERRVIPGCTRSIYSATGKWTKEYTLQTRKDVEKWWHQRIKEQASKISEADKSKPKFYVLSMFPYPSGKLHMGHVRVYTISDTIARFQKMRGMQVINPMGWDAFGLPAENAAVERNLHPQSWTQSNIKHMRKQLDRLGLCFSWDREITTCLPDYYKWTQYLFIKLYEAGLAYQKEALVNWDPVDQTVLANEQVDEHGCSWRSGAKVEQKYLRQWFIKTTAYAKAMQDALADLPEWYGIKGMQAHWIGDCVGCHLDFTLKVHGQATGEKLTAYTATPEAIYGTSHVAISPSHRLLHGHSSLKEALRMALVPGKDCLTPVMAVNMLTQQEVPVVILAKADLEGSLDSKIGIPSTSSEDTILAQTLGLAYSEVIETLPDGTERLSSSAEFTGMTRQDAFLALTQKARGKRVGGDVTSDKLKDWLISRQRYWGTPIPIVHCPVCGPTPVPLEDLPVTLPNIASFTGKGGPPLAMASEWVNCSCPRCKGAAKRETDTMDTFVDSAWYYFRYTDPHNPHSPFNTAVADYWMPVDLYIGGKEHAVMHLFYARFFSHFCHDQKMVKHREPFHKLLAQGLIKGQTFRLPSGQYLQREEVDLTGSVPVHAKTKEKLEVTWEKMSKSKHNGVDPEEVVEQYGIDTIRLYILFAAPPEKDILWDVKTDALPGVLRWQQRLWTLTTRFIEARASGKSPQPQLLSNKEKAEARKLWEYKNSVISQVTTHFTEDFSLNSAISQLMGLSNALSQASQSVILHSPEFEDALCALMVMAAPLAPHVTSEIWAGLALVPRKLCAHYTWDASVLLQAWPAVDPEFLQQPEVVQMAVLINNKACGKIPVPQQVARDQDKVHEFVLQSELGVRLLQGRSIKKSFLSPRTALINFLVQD
- log2 fold change (nilotinib): -0.002
- log2 fold change [1]: 0.048
- log2 fold change (dasatinib): -0.075
- log2 fold change [2]: -0.008
- log2 fold change [3]: 0.065
- log2 fold change (quisinostat): 0.028
- log2 fold change (tipifarnib): -0.085
- log2 fold change [4]: 0.089
- log2 fold change [5]: 0.044
- log2 fold change [6]: -0.036
- log2 fold change [7]: -0.062
- log2 fold change (vorinostat): -0.229
- log2 fold change (silmitasertib): 0.054
- log2 fold change [8]: -0.083
- log2 fold change (entospletinib): 0.036

Target: MAP4 (UniProt E7EVA0)
- log2 fold change (nilotinib): 0.073
- log2 fold change [1]: 0.021
- log2 fold change (dasatinib): -0.009
- log2 fold change [2]: 0.046
- log2 fold change [3]: 0.057
- log2 fold change (quisinostat): -0.271 (active)
- log2 fold change (tipifarnib): -0.031
- log2 fold change [4]: 0.024
- log2 fold change [5]: 0.016
- log2 fold change [6]: -0.1
- log2 fold change [7]: -0.044
- log2 fold change (vorinostat): 0.025
- log2 fold change (silmitasertib): 0.028
- log2 fold change [8]: 0.079
- log2 fold change (entospletinib): -0.025

Target: MARK3 (UniProt P27448)
- log2 fold change (nilotinib): 0.013
- log2 fold change [1]: -0.004
- log2 fold change (dasatinib): -0.186
- log2 fold change [2]: -0.05
- log2 fold change [3]: 0.014
- log2 fold change (quisinostat): 0.172
- log2 fold change (tipifarnib): -0.072
- log2 fold change [4]: -0.08
- log2 fold change [5]: -0.029
- log2 fold change [6]: -0.06
- log2 fold change [7]: -0.035
- log2 fold change (vorinostat): -0.069
- log2 fold change (silmitasertib): 0.445 (active)
- log2 fold change [8]: 0.035
- log2 fold change (entospletinib): 0.036

Target: MRPL19 (UniProt P49406)
- log2 fold change (nilotinib): 0.001
- log2 fold change [1]: -0.015
- log2 fold change (dasatinib): -0.039
- log2 fold change [2]: -0.004
- log2 fold change [3]: 0.005
- log2 fold change (quisinostat): -0.055
- log2 fold change (tipifarnib): 0.033
- log2 fold change [4]: 0.024
- log2 fold change [5]: -0.018
- log2 fold change [6]: -0.044
- log2 fold change [7]: 0
- log2 fold change (vorinostat): -0.311 (active)
- log2 fold change (silmitasertib): 0.012
- log2 fold change [8]: 0.027
- log2 fold change (entospletinib): -0.054

Target: MED14 (UniProt O60244)
Sequence of UniProt O60244 (O60244 whole entry, looked up): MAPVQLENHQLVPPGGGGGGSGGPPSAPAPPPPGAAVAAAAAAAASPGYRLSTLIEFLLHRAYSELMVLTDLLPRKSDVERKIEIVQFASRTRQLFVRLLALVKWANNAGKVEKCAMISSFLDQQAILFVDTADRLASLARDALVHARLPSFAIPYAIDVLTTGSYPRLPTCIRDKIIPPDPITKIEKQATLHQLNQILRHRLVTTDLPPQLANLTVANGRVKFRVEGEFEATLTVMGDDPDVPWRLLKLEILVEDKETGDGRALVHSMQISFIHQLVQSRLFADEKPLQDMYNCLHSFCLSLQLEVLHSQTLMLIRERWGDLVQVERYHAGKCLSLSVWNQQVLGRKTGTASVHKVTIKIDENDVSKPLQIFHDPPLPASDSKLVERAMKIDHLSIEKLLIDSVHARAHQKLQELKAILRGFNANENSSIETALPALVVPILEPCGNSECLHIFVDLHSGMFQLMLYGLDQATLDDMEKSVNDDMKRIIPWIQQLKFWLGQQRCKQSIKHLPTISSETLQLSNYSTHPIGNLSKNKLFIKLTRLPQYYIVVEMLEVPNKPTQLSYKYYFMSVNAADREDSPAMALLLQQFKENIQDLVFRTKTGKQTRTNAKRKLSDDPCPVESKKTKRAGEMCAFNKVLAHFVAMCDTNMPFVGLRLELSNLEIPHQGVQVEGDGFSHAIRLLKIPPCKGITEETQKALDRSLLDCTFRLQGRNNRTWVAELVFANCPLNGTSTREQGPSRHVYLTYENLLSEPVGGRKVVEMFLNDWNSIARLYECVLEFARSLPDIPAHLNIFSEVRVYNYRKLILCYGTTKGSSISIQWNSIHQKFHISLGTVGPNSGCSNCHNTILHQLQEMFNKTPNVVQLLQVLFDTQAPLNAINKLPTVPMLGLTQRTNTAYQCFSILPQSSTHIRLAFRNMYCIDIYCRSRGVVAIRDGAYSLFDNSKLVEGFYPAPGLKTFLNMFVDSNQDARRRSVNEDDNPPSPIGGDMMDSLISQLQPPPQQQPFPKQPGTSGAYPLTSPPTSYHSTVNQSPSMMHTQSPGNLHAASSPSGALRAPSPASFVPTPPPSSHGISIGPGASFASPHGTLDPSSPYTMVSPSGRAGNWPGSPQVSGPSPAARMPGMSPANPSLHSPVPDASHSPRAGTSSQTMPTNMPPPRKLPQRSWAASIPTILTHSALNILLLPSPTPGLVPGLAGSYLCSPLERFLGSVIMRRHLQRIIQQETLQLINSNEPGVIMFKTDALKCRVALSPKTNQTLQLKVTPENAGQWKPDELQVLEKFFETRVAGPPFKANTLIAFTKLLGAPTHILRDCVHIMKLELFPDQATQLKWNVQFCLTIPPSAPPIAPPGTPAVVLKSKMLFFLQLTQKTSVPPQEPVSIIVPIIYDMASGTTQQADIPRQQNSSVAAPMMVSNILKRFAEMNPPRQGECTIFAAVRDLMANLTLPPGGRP
- log2 fold change (nilotinib): 0.027
- log2 fold change [1]: -0.013
- log2 fold change (dasatinib): -0.012
- log2 fold change [2]: -0.015
- log2 fold change [3]: 0.011
- log2 fold change (quisinostat): -0.021
- log2 fold change (tipifarnib): -0.013
- log2 fold change [4]: 0.011
- log2 fold change [5]: 0.015
- log2 fold change [6]: 0.047
- log2 fold change [7]: -0.01
- log2 fold change (vorinostat): -0.21 (active)
- log2 fold change (silmitasertib): -0.035
- log2 fold change [8]: 0.002
- log2 fold change (entospletinib): -0.084

Target: MRPL35 (UniProt Q9NZE8)
- log2 fold change (nilotinib): 0.05
- log2 fold change [1]: -0.027
- log2 fold change (dasatinib): 0.062
- log2 fold change [2]: 0.049
- log2 fold change [3]: -0.028
- log2 fold change (quisinostat): 0.004
- log2 fold change (tipifarnib): -0.037
- log2 fold change [4]: -0.034
- log2 fold change [5]: -0.007
- log2 fold change [6]: 0.056
- log2 fold change [7]: -0.229
- log2 fold change (vorinostat): -0.159
- log2 fold change (silmitasertib): 0.04
- log2 fold change [8]: 0.013

Target: LPCAT1 (UniProt Q8NF37)
- log2 fold change (nilotinib): -0.039
- log2 fold change [1]: 0.015
- log2 fold change (dasatinib): -0.084
- log2 fold change [2]: 0.014
- log2 fold change [3]: -0.045
- log2 fold change (quisinostat): 0.016
- log2 fold change (tipifarnib): 0.046
- log2 fold change [4]: 0.008
- log2 fold change [5]: 0.053
- log2 fold change [6]: 0.033
- log2 fold change [7]: -0.011
- log2 fold change (vorinostat): 0.027
- log2 fold change (silmitasertib): -0.076
- log2 fold change [8]: -0.026
- log2 fold change (entospletinib): -0.057

Target: MON2 isoform 5 (UniProt Q7Z3U7)
Sequence of UniProt Q7Z3U7 (Q7Z3U7 whole entry, looked up): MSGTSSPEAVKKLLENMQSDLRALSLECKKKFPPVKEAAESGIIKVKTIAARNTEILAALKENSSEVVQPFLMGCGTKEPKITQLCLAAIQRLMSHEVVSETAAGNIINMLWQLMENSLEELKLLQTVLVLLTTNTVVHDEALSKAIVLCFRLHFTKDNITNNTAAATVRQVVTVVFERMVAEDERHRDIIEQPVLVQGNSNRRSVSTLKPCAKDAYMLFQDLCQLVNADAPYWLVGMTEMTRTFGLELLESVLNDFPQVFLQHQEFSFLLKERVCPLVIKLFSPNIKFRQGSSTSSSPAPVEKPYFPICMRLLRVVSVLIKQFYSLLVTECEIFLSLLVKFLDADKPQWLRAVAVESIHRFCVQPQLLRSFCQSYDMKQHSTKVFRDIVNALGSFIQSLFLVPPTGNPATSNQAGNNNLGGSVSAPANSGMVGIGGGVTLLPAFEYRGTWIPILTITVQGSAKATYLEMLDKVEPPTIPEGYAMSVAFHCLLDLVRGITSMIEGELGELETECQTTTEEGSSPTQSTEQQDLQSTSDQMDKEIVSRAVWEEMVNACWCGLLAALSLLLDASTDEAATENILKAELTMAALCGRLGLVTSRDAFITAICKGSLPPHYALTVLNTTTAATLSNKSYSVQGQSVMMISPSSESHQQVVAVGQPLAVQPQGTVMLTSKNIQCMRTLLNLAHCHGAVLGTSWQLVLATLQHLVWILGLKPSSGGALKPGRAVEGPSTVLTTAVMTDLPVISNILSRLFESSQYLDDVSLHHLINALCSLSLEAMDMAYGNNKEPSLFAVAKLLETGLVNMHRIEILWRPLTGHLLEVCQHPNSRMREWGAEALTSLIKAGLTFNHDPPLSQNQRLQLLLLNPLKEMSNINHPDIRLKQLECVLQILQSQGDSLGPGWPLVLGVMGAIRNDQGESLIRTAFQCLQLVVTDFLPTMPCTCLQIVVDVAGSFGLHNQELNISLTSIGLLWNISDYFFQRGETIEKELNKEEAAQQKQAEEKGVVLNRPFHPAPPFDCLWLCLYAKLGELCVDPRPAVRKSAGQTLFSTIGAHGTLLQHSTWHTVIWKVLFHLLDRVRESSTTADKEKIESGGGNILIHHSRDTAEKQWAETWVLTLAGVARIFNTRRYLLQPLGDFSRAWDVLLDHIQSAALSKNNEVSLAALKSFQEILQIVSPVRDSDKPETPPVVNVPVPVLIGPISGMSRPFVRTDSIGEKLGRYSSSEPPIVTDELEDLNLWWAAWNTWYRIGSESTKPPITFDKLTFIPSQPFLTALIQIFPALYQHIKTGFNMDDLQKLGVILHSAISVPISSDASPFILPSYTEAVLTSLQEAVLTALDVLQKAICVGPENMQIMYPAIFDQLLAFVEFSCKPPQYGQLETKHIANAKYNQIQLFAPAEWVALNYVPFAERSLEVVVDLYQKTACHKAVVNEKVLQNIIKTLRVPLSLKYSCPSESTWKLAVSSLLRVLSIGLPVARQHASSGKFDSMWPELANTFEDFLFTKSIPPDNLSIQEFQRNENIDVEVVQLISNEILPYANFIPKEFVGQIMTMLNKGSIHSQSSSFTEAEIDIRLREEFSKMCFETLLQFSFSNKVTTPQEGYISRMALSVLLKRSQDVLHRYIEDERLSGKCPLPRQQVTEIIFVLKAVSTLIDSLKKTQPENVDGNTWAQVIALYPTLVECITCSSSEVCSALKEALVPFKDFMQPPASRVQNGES
- log2 fold change (nilotinib): -0.006
- log2 fold change [1]: -0.021
- log2 fold change (dasatinib): -0.072
- log2 fold change [2]: 0.018
- log2 fold change [3]: 0.039
- log2 fold change (quisinostat): -0.074
- log2 fold change (tipifarnib): -0.004
- log2 fold change [4]: 0.021
- log2 fold change [5]: 0.005
- log2 fold change [6]: -0.003
- log2 fold change [7]: 0.021
- log2 fold change (vorinostat): -0.525 (active)
- log2 fold change (silmitasertib): 0.021
- log2 fold change [8]: 0
- log2 fold change (entospletinib): 0.005

Target: MAPK9 (UniProt P45984)
Sequence of UniProt P45984 (P45984 whole entry, looked up): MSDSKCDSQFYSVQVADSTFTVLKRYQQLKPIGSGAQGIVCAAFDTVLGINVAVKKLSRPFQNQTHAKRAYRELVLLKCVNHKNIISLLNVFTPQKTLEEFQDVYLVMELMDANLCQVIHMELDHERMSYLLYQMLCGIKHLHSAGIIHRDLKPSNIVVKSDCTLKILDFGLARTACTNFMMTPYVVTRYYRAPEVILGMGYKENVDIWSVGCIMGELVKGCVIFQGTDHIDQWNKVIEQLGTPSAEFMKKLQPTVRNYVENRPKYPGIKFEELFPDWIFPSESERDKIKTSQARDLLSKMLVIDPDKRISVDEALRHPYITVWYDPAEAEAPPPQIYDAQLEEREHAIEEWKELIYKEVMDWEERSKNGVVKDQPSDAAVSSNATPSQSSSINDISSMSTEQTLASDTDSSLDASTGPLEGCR
- log2 fold change (nilotinib): -0.015
- log2 fold change [1]: 0.025
- log2 fold change (dasatinib): -0.005
- log2 fold change [2]: 0.174
- log2 fold change [3]: 0.118
- log2 fold change (quisinostat): 0.004
- log2 fold change (tipifarnib): -0.028
- log2 fold change [4]: -0.005
- log2 fold change [5]: 0.009
- log2 fold change [6]: 0.012
- log2 fold change [7]: -0.008
- log2 fold change (vorinostat): -0.129
- log2 fold change (silmitasertib): 0.037
- log2 fold change [8]: -0.004
- log2 fold change (entospletinib): 0
